Shown are actives, neighbours in structure and some others; about 4.6% of the full set was active somewhere.
NLRP3 yeast inh: blocks the NALP3 inflammasome reconstituted in yeast. Yeast reconstituted NLRP3/ASC/caspase-1, beta-gal luminescence, 24 h. inhibition, % at 10 µM. actives 0.39% (n = 330,000);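 active = inhibition of 50% or more; inactive = inhibition below 50%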
SKKanGAS inh: SKKanGAS growth inhibition; S. pyogenes SKKanGAS, kanamycin growth, BacTiter-Glo, 6 h; inhibition, % at 7.5 µM; actives 1.3% (n = 300,000); AID 1662;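 active = mean replicate score, as percent of positive control median, at least 50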;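 also: strain carries kanamycin resistance gene driven by streptokinase promoter and grows in 40 µg/ml kanamycin; loss of luminescence reflects streptokinase promoter inhibition or plain growth inhibition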
tim10-1 inh: inhibits growth of tim10-1 mutant yeast. S. cerevisiae tim10-1 ts strain growth, BacTiter-Glo, 24 h. inhibition, % at 20 µM. actives 2.2% (n = 330,000). AID 463190;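 active = inhibition of at least 40%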;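 also: mutant grown at 25 °C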
TIM10 inh: growth inhibitors of TIM10 yeast strain; actives 1.4% (n = 330,000); S. cerevisiae TIM10 strain growth, BacTiter-Glo luminescence, 24 h; inhibition, % at 10 µM;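 active = inhibition of 40% or more at the single tested concentration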;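 also: wild-type TIM10 isogenic control strain grown at permissive 25 °C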
PfHsp90 yeast 2: growth inhibition of yeast expressing Plasmodium Hsp90; inhibition, % at 9.4 µM; actives 0.32% (n = 310,000); S. cerevisiae expressing PfHsp90, BacTiter-Glo ATP, 48 h; yeast lacking PDR1 and PDR3 efflux regulators; AID 504621;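 active = every replicate shows inhibition above about 80%, whatever the replicate mean, limit read from the data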
tim23-1 inh: inhibits growth of tim23-1 mutant yeast; S. cerevisiae tim23-1 growth, BacTiter-Glo luminescence, 24 h; inhibition, % at 20 µM; actives 1.3% (n = 330,000); AID 463212;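 active = growth inhibition of the mutant yeast at or above 50%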;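 also: temperature-sensitive mutant grown at 25 °C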
tim10-1 conf: tim10-1 yeast growth inhibition, confirmed; shares compounds with tim10-1 inh; S. cerevisiae tim10-1 ts strain growth, BacTiter-Glo, 24 h; inhibition, % at 20 µM; actives 56% (n = 7,400); AID 463213;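 active = inhibition of yeast growth at or above a set limit in either of two repeat tests at 20 µM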;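 also: tim10-1 mutant grown at permissive 25 °C to find synthetic lethal compounds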
TIM10 conf: confirmation of TIM10 yeast growth inhibitors. shares compounds with TIM10 inh. S. cerevisiae tim10 strain growth, BacTiter-Glo luminescence, 24 h. inhibition, % at 10 µM. actives 63% (n = 4,600). AID 463215;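 active = inhibition of yeast growth at or above a set limit in either of two replicates at 10 µM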; also: this counterscreen used the strain with wild-type TIM10
tim23-1 confirm: tim23-1 yeast growth inhibition, confirmed | actives 83% (n = 4,400) | AID 463218 | S. cerevisiae tim23-1 growth, BacTiter-Glo luminescence, 24 h | inhibition, % at 20 µM | shares compounds with tim23-1 inh;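 active = inhibition above about 39% in either of two replicate wells at 20 µM, limit read from the data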;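 also: temperature-sensitive tim23-1 mutant grown at 25 °C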
Large screens that a line does not name were inactive (follow-up assays come after a bar, where shown).

CC(/C=N/NC(=O)Cc1cccs1)=C\c1ccccc1	none
CCCCC1CCC(C(=O)Nc2ccc(N3CCOCC3)cc2N2CCOCC2)CC1 (configuration not stated)	none (no result: SKKanGAS inh)
O=C(Cc1ccc(F)cc1)c1ccc(O)cc1O	tim10-1 inh 44, tim23-1 inh 55 | tim10-1 conf 35 | tim23-1 confirm 44
COc1cccc(CN2CCCC(CNC(=O)c3ccc(F)cc3)C2)c1OC (configuration not stated)	none
CN(C)S(=O)(=O)c1cccc(NC(=S)Nc2cc(Cl)cc(Cl)c2)c1	tim10-1 inh 58, TIM10 inh 60, tim23-1 inh 52 | tim10-1 conf 36 | TIM10 conf inactive | tim23-1 confirm 44
N/C(Cc1ccc([N+](=O)[O-])cc1)=N\OC(=O)c1cccc(Br)c1	tim10-1 inh 70.3, TIM10 inh 94.8, tim23-1 inh 91.0 | tim10-1 conf 42.8 | TIM10 conf 95.3 | tim23-1 confirm 86.1
Cc1ccccc1N1CCN(S(=O)(=O)c2ccc3oc(=O)ccc3c2)CC1	tim10-1 inh 79.5, TIM10 inh 41.9, tim23-1 inh 68.0 | tim10-1 conf 65.1 | TIM10 conf 54.1 | tim23-1 confirm 56.5
Cc1ccc(S(=O)(=O)N2CCOCC2)cc1C(=O)Nc1nc(-c2cccnc2)cs1	none
CCC(=O)NC(c1ccco1)c1cc(Cl)c2cccnc2c1O (configuration not stated)	none | tim10-1 conf inactive
O=c1c2ccccc2oc2ccc(-c3ccc4[nH]ccc4c3)cc12	tim10-1 inh 42, TIM10 inh 41, tim23-1 inh 62 | tim10-1 conf 39 | TIM10 conf 66 | tim23-1 confirm 74
CCOc1cccc(CNc2ccc(O)cc2)c1OCc1ccc(Cl)cc1Cl	tim10-1 inh 41.6, tim23-1 inh 61.8 | tim10-1 conf 35.2 | tim23-1 confirm 54.2
Cc1cc(C(C)(C)C)ccc1OC(=O)C1=CC=CN2CCS(=O)(=O)N=C12	none (no result: SKKanGAS inh)
O=C(Nc1ccccc1Cl)c1ccc([N+](=O)[O-])o1	tim10-1 inh 49.9, TIM10 inh 48.0, tim23-1 inh 67.1 | tim10-1 conf 55.7 | TIM10 conf 56.8 | tim23-1 confirm 67.7
N/C(=N\OC(=O)CCC1CCCC1)c1ccc(Br)cc1	tim10-1 inh 67.6, TIM10 inh 83.1, tim23-1 inh 66.0 | tim10-1 conf 50.3 | TIM10 conf 72.1 | tim23-1 confirm 61.0
Cc1nc2ccccc2n1/N=C/c1ccc([N+](=O)[O-])s1	SKKanGAS inh 92.4, tim10-1 inh 76.5, TIM10 inh 62.1, tim23-1 inh 54.9 | tim10-1 conf inactive | TIM10 conf inactive | tim23-1 confirm 63.4
Cc1[nH]nc2c1C(c1ccc(-c3ccccc3C#N)o1)C(C#N)=C(N)O2 (configuration not stated)	tim10-1 inh 55.5, tim23-1 inh 85.8 | tim10-1 conf 54.8 | tim23-1 confirm 68.2
O=C(NC(=S)NC1CCCCC1)c1ccc(F)cc1	tim10-1 inh 42.4, tim23-1 inh 69.3 | tim10-1 conf 31.7 | tim23-1 confirm 56.4
Cc1cc2n(n1)C(c1ccc(O)cc1)Nc1ccccc1-2 (configuration not stated)	tim10-1 inh 54.1, TIM10 inh 54.6, tim23-1 inh 50.4 | tim10-1 conf 46.5 | TIM10 conf 48.5 | tim23-1 confirm 53.9
O=C(NCC1CC1)c1ccc2c3n(nc2c1)-c1ccccc1CO3	tim10-1 inh 42, TIM10 inh 45, tim23-1 inh 69 (no result: PfHsp90 yeast 2) | tim10-1 conf 42 | TIM10 conf 44 | tim23-1 confirm 69
O=c1[nH]cnc2scc(C3COc4ccccc4O3)c12 (configuration not stated)	none
O=C(COc1ccc2c(-c3ccccc3)cc(=O)oc2c1)NC1CCS(=O)(=O)C1 (configuration not stated)	none (no result: SKKanGAS inh)
Cc1nc2ccccc2c(=O)n1/N=C/c1ccc([N+](=O)[O-])o1	tim10-1 inh 52.7, TIM10 inh 50.0, tim23-1 inh 71.4 (no result: PfHsp90 yeast 2) | tim10-1 conf 75.3 | TIM10 conf 68.2 | tim23-1 confirm 73.3
N/C(Cc1ccc(Cl)cc1)=N\OC(=O)c1ccccc1	tim10-1 inh 52.9, TIM10 inh 86.7, tim23-1 inh 68.8 | tim10-1 conf inactive | TIM10 conf inactive | tim23-1 confirm 44.2
CN1CCN(S(=O)(=O)c2ccc(Cl)s2)CC1	none
Cc1cccc(N2CCN(C(=O)c3ccc4[nH]c(C)c(C)c4c3)CC2)c1C	none (no result: SKKanGAS inh)
COc1cccc(C(=O)O/N=C(\N)c2ccccn2)c1OC	none
O=[N+]([O-])c1ccc(O)c(/C=N/n2cnnc2)c1	none
O=C(NNc1c2ccccc2nc2ccccc12)c1ccccc1O	none
Oc1c(Br)cc(Br)cc1/C=N/n1c(-c2ccccc2)n[nH]c1=S	tim10-1 inh 66, tim23-1 inh 80 | tim10-1 conf 50 | tim23-1 confirm 88
CNCc1ccccc1Sc1cc(O)ccc1O	tim10-1 inh 50.9, tim23-1 inh 60.1 (no result: SKKanGAS inh) | tim10-1 conf 46.6 | tim23-1 confirm 55.8
CC1CCN(S(=O)(=O)c2ccc(NC(=O)c3cccs3)cc2)CC1	tim10-1 inh 41.7, TIM10 inh 41.6, tim23-1 inh 54.1 | tim10-1 conf 50.3 | TIM10 conf 53.4 | tim23-1 confirm 58.5
O=C(NCC(=O)N1CCN(C(=O)c2ccccc2)CC1)c1ccc(Cl)cc1Cl	none (no result: SKKanGAS inh)
NC(=S)NNc1c(F)c(F)c(F)c(F)c1F	none
CN(C)S(=O)(=O)c1cccc(NC(=S)Nc2ccc(Cl)cc2Cl)c1	none
COc1cc2c(cc1OC)C(c1ccc(-c3ccc(Cl)cc3Cl)o1)=NCC2	tim10-1 inh 51, TIM10 inh 48 | tim10-1 conf inactive | TIM10 conf 36
Cc1cc(Cl)ccc1OCC(=O)NNC(=O)c1ccco1	none
Cc1cccc(CN2C(=O)/C(=C\c3ccc(C(=O)NCCCN4CCN(C)CC4)cc3)Oc3ccccc32)c1	tim10-1 inh 43.5, tim23-1 inh 61.8 | tim10-1 conf inactive | tim23-1 confirm 46.1
O=[N+]([O-])c1ccccc1S(=O)(=O)N1CCN(c2ccc(F)cc2)CC1	none
COc1cc2c(cc1OC)C(c1ccc(Cl)cc1)=NCC2	none
